A number with no mark means an inactive call. Calls come from the whole dose curve; as a rule, active = well fitted inhibition curve with a large enough effect; inconclusive = small, poorly fitted or top-dose-only effect; inactive = flat fitted curve, though single readings scatter. Where a SMILES comes first, the peptide text is derived from it. Bridges are numbered along the chain shown (N, C = ends). [ ]: non-standard residue; d: D form. NMeY = CN[CH](Cc1ccc(O)cc1)C(=O)O
These compounds were tested on Nanoluciferase (engineered Oplophorus gracilirostris luciferase) (assay: Primary Nanoluciferase (NLuc) qHTS assay for identification of artifact compounds. (AID 1845222;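 note: 0% = DMSO and -100% = no enzyme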)). Settings: NLuc-conditioned medium, Nano-Glo luminescence, 5 min; series mostly up to 54.1 µM; activity, negative = inhibition: at the top concentration.
Summary of the method: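 Luminescence from secreted NLuc (filtered, 1:55-diluted S16 cell medium) read 5 min after Nano-Glo substrate; compounds preincubated 15 min, RT. Hill fits of inhibition normalized to DMSO and no-enzyme.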

| Compound | activity, negative = inhibition |
| --- | --- |
| CC(=O)SCC(=O)c1ccc(NS(=O)(=O)c2ccc(OCCCN(C)C)cc2)nc1 | -13% |
| N=c1nc2n(cc1F)C1OC(CO)C(O)C1O2 (configuration not stated) | 4.2% |
| Cc1ccc(C(=O)N(CCCN)C(c2nc3cc(Cl)ccc3c(=O)n2Cc2ccccc2)C(C)C)cc1 (configuration not stated) | 2.61% |
| OC[C@H]1O[C@@H](OCCc2ccccc2)[C@H](O[C@@H]2OC[C@](O)(CO)[C@H]2O)[C@@H](O)[C@@H]1O | -1.53% [at 25.7 µM] |
| Cc1ccc(NC(=O)c2ccc(CN3CC[C@H](N(C)C)C3)c(C(F)(F)F)c2)cc1Nc1nccc(-c2cncnc2)n1 | -1.96% [at 25.7 µM] |
| COc1cc(O)c([C@@H](CC(=O)N2CC(C)CC(C)C2)c2ccc3c(c2)OCO3)c(OC)c1 (some centres not stated) | -8.51% |
| O=C(Nc1ccc(S(=O)(=O)Nc2nccs2)cc1)C(c1ccccc1)c1ccccc1 | -6.3% |
| CC1CCN(C(=O)CC#N)CC1N(C)c1ncnc2[nH]ccc12 (configuration not stated) | 4.43% |
| CN(C)C(=O)NC1CCC(CCN2CCN(c3cccc(Cl)c3Cl)CC2)CC1 (configuration not stated) | -1.17% [at 11.6 µM] |
| CCC(C)C1NC(=O)C2CCCN2C(=O)C(NC(C)=O)C(C)OC(=O)C(Cc2ccc(OC)cc2)N(C)C(=O)C2CCCN2C(=O)C(C(C)C)NC1=O (configuration not stated) (Ac-TPIVP[NMeY](Me); ester 1-C; configuration not given here) | -0.986% [at 25.7 µM] |
| COc1cccc2cc3c(c(O[C@@H]4O[C@H](CO[C@@H]5O[C@H](CO)[C@@H](O)[C@H](O)[C@H]5O)[C@@H](O)[C@H](O)[C@H]4O)c12)C(C)OC3=O (some centres not stated) | -0.793% [at 25.7 µM] |
| CC(C)(F)C[C@@H](N[C@@H](c1ccc(-c2ccc(S(C)(=O)=O)cc2)cc1)C(F)(F)F)C(=O)NC1(C#N)CC1 | 0.674% |
| C[C@@H]1CCC2C(C)(C)[C@H](O)CC[C@]2(C)[C@@]12Cc1c(O)cc3c(c1O2)CN([C@@H](CCC(=O)O)C(=O)O)C3=O (some centres not stated) | 4.8% [at 25.7 µM] |
| C=C[C@]1(C)C=C2CCC3C(C)(CCC[C@@]3(C)C(=O)O)C2CC1 (some centres not stated) | 4.84% |
| CC(=O)N[C@@H](CCCCN)C(=O)N(C)[C@@H](CC(C)C)C(=O)N[C@H](C(=O)N(C)[C@@H](Cc1ccccc1)C(=O)N[C@H](Cc1ccccc1)C(N)=O)C(C)C | 2.14% [at 6.45 µM] |
| CC(NC(=O)CCc1nc2ccccc2c(=O)[nH]1)c1ccccc1 (configuration not stated) | -16.8% |

| Compound | activity, negative = inhibition |
| --- | --- |
| COC1=CC(=O)CC(C)C12Oc1cc(OC)cc(O)c1C2=O (configuration not stated) | -15.8% |
| CC(=O)OC12COC1CC(O)C1(C)C(=O)C(O)C3=C(C)C(OC(=O)C(O)C(NC(=O)OC(C)(C)C)c4ccccc4)CC(O)(C(OC(=O)c4ccccc4)C21)C3(C)C (configuration not stated) | -5.2% |
| CC(NC(=O)C(O)C(C)C)C(=O)NC1C(=O)N(C)CCc2ccccc21 (configuration not stated) | 0.494% |
| CC1(C)C=CN2C(=O)C3=CCCN3C(=O)[C@@H]2C[C@@]12Nc1ccccc1C2=O | -7.39% |
| OC[C@H]1O[C@@H](Oc2ccccc2)[C@H](O)[C@@H](O)[C@@H]1O | 4.16% |
| CC(Oc1ccc2[nH]nc(/C=C/c3cnn(CCO)c3)c2c1)c1c(Cl)cncc1Cl (configuration not stated) | 1.06% |
| CS(=O)(=O)N1CCC(NC(=O)c2[nH]ncc2NC(=O)c2c(Cl)cccc2Cl)CC1 | 1.28% |
| CCc1cnn2c(NCc3ccc[n+]([O-])c3)cc(N3CCCCC3CCO)nc12 (configuration not stated) | 1.18% |
| CC1(C)CC[C@]2(C(=O)O[C@@H]3O[C@H](CO)[C@@H](O)[C@H](O)[C@H]3O)CC[C@]3(C)C(=CCC4[C@@]5(C)CC[C@H](O[C@@H]6O[C@H](C(=O)O)[C@@H](O)[C@H](O)[C@H]6O)[C@@](C)(CO)C5CC[C@]43C)C2C1 (some centres not stated) | -2.6% [at 11.6 µM] |
| CC(O)CO[C@@H]1O[C@H](CO)[C@@H](O)[C@H](O)[C@H]1O (some centres not stated) | -0.378% |
| C/C1=C\CC[C@H](C)CCO[C@@H]2O[C@H](CO[C@@H]3OC[C@](O)(COC1=O)[C@H]3O)[C@@H](O)[C@H](O)[C@H]2O | 1.85% [at 25.7 µM] |
| O=C(CCc1nnc2n(Cc3ccc(Cl)cc3)c(=O)c3ccccc3n12)NCCC1=CCCCC1 | -9.75% |
| CNC(=O)c1cccc(-c2ccc3c(N4CCOC[C@@H]4C)nc(N4CCOC[C@@H]4C)nc3n2)c1 | 4.38% |
| CCC1=CC2CN(C1)Cc1c([nH]c3ccccc13)[C@@](C(=O)OC)(c1cc3c(cc1OC)N(C)[C@H]1[C@@](O)(C(=O)OC)[C@H](OC(C)=O)[C@]4(CC)C=CCN5CC[C@]31[C@@H]54)C2 (some centres not stated) | 0.126% [at 25.7 µM] |
| CC(=O)OC1C(=O)C2(C)C(O)CC3OCC3(OC(C)=O)C2C(OC(=O)c2ccccc2)C2(O)CC(OC(=O)C(O)C(NC(=O)c3ccccc3)c3ccccc3)C(C)=C1C2(C)C (configuration not stated) | -1.41% |
| COc1cc(O)cc(C)c1C(=O)OC1C(CO)OC(OC2C(O)C(O)C(O)C(O)C2O)C(O)C1O (configuration not stated) | 0.205% [at 25.7 µM] |

Reference: PubChem BioAssay (NCATS)
